{"source": "PubChem BioAssay (NCI)", "note": "Compounds without any hit were thinned out: in the full panel of roughly 79,000, 15% have a hit. Active and inactive are the calls of the source. No stated cut-off is given here; in the data, active means growth inhibition above about 70%; inactive means the rest.", "data": [{"experiment": "NCI Yeast Anticancer Drug Screen. Data for the mec2-1 strain (AID 157)", "details": "S. cerevisiae mec2-1 strain, at 50.0 µM, hits give high values", "outline": "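Compounds were applied to mec2-1 yeast cells. Their growth was then compared with that of vehicle-treated cultures to give growth inhibition.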", "values": [{"smiles": "COc1ccc2c(C)[n+]3ccc4cc(OC)c(OC)cc4c3cc2c1", "note": "(tested in a mixture with another compound)", "growth inhibition": "12.4% (inactive)"}, {"smiles": "CC12CCC(C(S(=O)(=O)O)C1=O)C2(C)C", "note": "(stereo not given) (tested in a mixture with another compound)", "growth inhibition": "-15.1% (inactive)"}, {"smiles": "COc1ccc(OC)c(C(O)P(=O)(c2ccccc2)c2ccccc2)c1", "note": "(stereo not given)", "growth inhibition": "1.65% (inactive)"}, {"smiles": "COc1ccc(C(O)Cc2cc(=O)cc(-c3ccccc3)[nH]2)cc1", "note": "(stereo not given)", "growth inhibition": "-4.95% (inactive)"}, {"smiles": "COc1ccc(CCc2ccc(Cl)cc2)cc1", "growth inhibition": "6.3% (inactive)"}, {"smiles": "COC(=O)[C@@]1(C(C)CC(=O)O)CCCCC1=O", "note": "(stereo not given in full)", "growth inhibition": "-16.4% (inactive)"}, {"smiles": "CCOC(=O)COc1ccc(Cl)cc1C", "growth inhibition": "-4.7% (inactive)"}, {"smiles": "C=CCc1cc(C(=O)C(=O)c2cc(CC=C)c(OC(C)=O)c(OC)c2)cc(OC)c1OC(C)=O", "growth inhibition": "6.75% (inactive)"}, {"smiles": "CCOC(=O)Sc1nccn1C", "growth inhibition": "-19.2% (inactive)"}, {"smiles": "OC(CSCc1ccccc1)c1ccccc1", "note": "(stereo not given)", "growth inhibition": "2.45% (inactive)"}, {"smiles": "CC1CCCCN1P(N1CCCCC1C)N1CCCCC1C", "note": "(stereo not given)", "growth inhibition": "20.4% (inactive)"}, {"smiles": "O=C(O)CC(SSCc1ccccc1)C(=O)O", "note": "(stereo not given)", "growth inhibition": "16.6% (inactive)"}, {"smiles": "COc1ccc(NC(=O)CC(=O)N2N=C(N(CCC#N)c3ccccc3Cl)CC2c2ccccc2)cc1", "note": "(stereo not given)", "growth inhibition": "-23.6% (inactive)"}, {"smiles": "CC(=O)OC1CCC2C(C)(CCC3C2(C)CCC2(C)C4CC(C)(C)CCC4(C)CCC32C)C1C", "note": "(stereo not given)", "growth inhibition": "-6.25% (inactive)"}, {"smiles": "CCN(CC)C(N)=Nc1cc2ccccc2c2ccccc12", "growth inhibition": "-22.8% (inactive)"}, {"smiles": "CCOC(=O)CC/C(=C\\NC(=O)c1ccccc1)NC(=O)c1ccccc1", "growth inhibition": "-26.4% (inactive)"}, {"smiles": "OCC(O)C(O)C(O)c1nn(-c2ccccc2)c2nc3ccccc3nc12", "note": "(stereo not given)", "growth inhibition": "1.3% (inactive)"}, {"smiles": "N#CC(c1ccc(O)cc1)N1CCN(C(C#N)c2ccc(O)cc2)CC1", "note": "(stereo not given)", "growth inhibition": "1% (inactive)"}, {"smiles": "O=C(O)c1cccnc1-c1ccccc1", "growth inhibition": "23.6% (inactive)"}, {"smiles": "CCOC(=O)C(NC(N)=O)C(=O)OCC", "growth inhibition": "15% (inactive)"}, {"smiles": "CC(=O)Nc1ccccc1/C=C\\c1ccccn1", "growth inhibition": "-9.85% (inactive)"}, {"smiles": "CC(=O)OC(C)c1cc2c(s1)C(=O)c1sccc1C2=O", "note": "(stereo not given)", "growth inhibition": "91% (active)"}, {"smiles": "C=C1CN(C2=NCCO2)C1", "growth inhibition": "-39.6% (inactive)"}, {"smiles": "CCC(=O)C(=O)C1CCCCC1=O", "note": "(stereo not given)", "growth inhibition": "-3.8% (inactive)"}, {"smiles": "CC(=O)c1cccc(NC(=O)c2c(Br)c(Br)c(Br)c(Br)c2C(=O)O)c1", "growth inhibition": "-12.6% (inactive)"}, {"smiles": "CN(/N=C/C=N/N(C)C1=NCCCCN1)C1=NCCCCN1", "growth inhibition": "-11.3% (inactive)"}, {"smiles": "Cc1cc2c(cc1C)[n+](=O)c(C(=O)CC(=O)C(=O)Nc1ccccc1C)c(C)n2[O-]", "growth inhibition": "46.5% (inactive)"}, {"smiles": "CCc1n[nH]c(=O)n1/N=C/c1c(O)ccc2ccccc12", "growth inhibition": "10.8% (inactive)"}, {"smiles": "CCc1cc2c(cc1C(=O)/C=C\\c1cccc3ccccc13)C(C)(C)CCC2(C)C", "growth inhibition": "-5.35% (inactive)"}, {"smiles": "Cc1nc2ccc(Br)cc2c(=O)n1-c1ccc(N=Cc2ccccc2Cl)cc1", "growth inhibition": "16.5% (inactive)"}, {"smiles": "O=C1c2cccc3c(Br)ccc(c23)C(=O)N1CCCN1CCOCC1", "growth inhibition": "77.7% (active)"}, {"smiles": "COc1cc(OC)c(NC(=O)CC2SC(N)=NC2=O)cc1Cl", "note": "(stereo not given)", "growth inhibition": "6.85% (inactive)"}, {"smiles": "CN1C(=O)C(O)Nc2ncncc21", "note": "(stereo not given)", "growth inhibition": "-19.9% (inactive)"}, {"smiles": "BrC12c3ccccc3C(Br)(c3ccccc31)c1ccccc12", "growth inhibition": "5.6% (inactive)"}, {"smiles": "N#CC1=C(c2ccccc2)C(=C2Nc3ccccc3N2)C2S/C(=C\\c3ccccc3)C(=O)N2C1=N", "note": "(stereo not given)", "growth inhibition": "-12.3% (inactive)"}, {"smiles": "O=C(CCCCCCC(=O)ON1C(=O)CCC1=O)ON1C(=O)CCC1=O", "growth inhibition": "-3.55% (inactive)"}, {"smiles": "Cc1ccc(-c2cc(-c3ccco3)c(C#N)c(=O)[nH]2)cc1", "growth inhibition": "-8.55% (inactive)"}, {"smiles": "CCCCCC/C=C/C(N)=O", "growth inhibition": "5.6% (inactive)"}, {"smiles": "COc1ccc(OC)c(N=Cc2ccc(C=Nc3cc(OC)ccc3OC)cc2)c1", "growth inhibition": "-12.3% (inactive)"}, {"smiles": "O=C1c2c(ccc3c2CCC3)CC12Cc1cc3c(cc1C2)CCC3", "growth inhibition": "-32.5% (inactive)"}]}, {"experiment": "NCI Yeast Anticancer Drug Screen. Data for the sgs1 mgt1 strain (AID 161);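 further: 0% = growth of cultures given vehicle only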", "details": "S. cerevisiae sgs1 mgt1 strain, at 50.0 µM, hits give high values", "outline": "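Yeast cells carrying a defined DNA-repair defect were exposed to test compounds. Growth inhibition was measured relative to vehicle-treated controls.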", "values": [{"smiles": "COc1ccc2c(C)[n+]3ccc4cc(OC)c(OC)cc4c3cc2c1", "note": "(tested in a mixture with another compound)", "growth inhibition": "22.9% (inactive)"}, {"smiles": "CC12CCC(C(S(=O)(=O)O)C1=O)C2(C)C", "note": "(stereo not given) (tested in a mixture with another compound)", "growth inhibition": "-6.7% (inactive)"}, {"smiles": "COc1ccc(OC)c(C(O)P(=O)(c2ccccc2)c2ccccc2)c1", "note": "(stereo not given)", "growth inhibition": "31.4% (inactive)"}, {"smiles": "COc1ccc(C(O)Cc2cc(=O)cc(-c3ccccc3)[nH]2)cc1", "note": "(stereo not given)", "growth inhibition": "2.2% (inactive)"}, {"smiles": "COc1ccc(CCc2ccc(Cl)cc2)cc1", "growth inhibition": "-5.9% (inactive)"}, {"smiles": "COC(=O)[C@@]1(C(C)CC(=O)O)CCCCC1=O", "note": "(stereo not given in full)", "growth inhibition": "-38.2% (inactive)"}, {"smiles": "CCOC(=O)COc1ccc(Cl)cc1C", "growth inhibition": "-2.4% (inactive)"}, {"smiles": "C=CCc1cc(C(=O)C(=O)c2cc(CC=C)c(OC(C)=O)c(OC)c2)cc(OC)c1OC(C)=O", "growth inhibition": "6.45% (inactive)"}, {"smiles": "CCOC(=O)Sc1nccn1C", "growth inhibition": "3.25% (inactive)"}, {"smiles": "OC(CSCc1ccccc1)c1ccccc1", "note": "(stereo not given)", "growth inhibition": "-7.95% (inactive)"}, {"smiles": "CC1CCCCN1P(N1CCCCC1C)N1CCCCC1C", "note": "(stereo not given)", "growth inhibition": "29% (inactive)"}, {"smiles": "O=C(O)CC(SSCc1ccccc1)C(=O)O", "note": "(stereo not given)", "growth inhibition": "-4.15% (inactive)"}, {"smiles": "COc1ccc(NC(=O)CC(=O)N2N=C(N(CCC#N)c3ccccc3Cl)CC2c2ccccc2)cc1", "note": "(stereo not given)", "growth inhibition": "-1% (inactive)"}, {"smiles": "CC(=O)OC1CCC2C(C)(CCC3C2(C)CCC2(C)C4CC(C)(C)CCC4(C)CCC32C)C1C", "note": "(stereo not given)", "growth inhibition": "-11.8% (inactive)"}, {"smiles": "CCN(CC)C(N)=Nc1cc2ccccc2c2ccccc12", "growth inhibition": "-16.9% (inactive)"}, {"smiles": "CCOC(=O)CC/C(=C\\NC(=O)c1ccccc1)NC(=O)c1ccccc1", "growth inhibition": "-21.6% (inactive)"}, {"smiles": "OCC(O)C(O)C(O)c1nn(-c2ccccc2)c2nc3ccccc3nc12", "note": "(stereo not given)", "growth inhibition": "3.4% (inactive)"}, {"smiles": "N#CC(c1ccc(O)cc1)N1CCN(C(C#N)c2ccc(O)cc2)CC1", "note": "(stereo not given)", "growth inhibition": "-33.2% (inactive)"}, {"smiles": "O=C(O)c1cccnc1-c1ccccc1", "growth inhibition": "-9.85% (inactive)"}, {"smiles": "CCOC(=O)C(NC(N)=O)C(=O)OCC", "growth inhibition": "0.95% (inactive)"}, {"smiles": "CC(=O)Nc1ccccc1/C=C\\c1ccccn1", "growth inhibition": "-15.5% (inactive)"}, {"smiles": "CC(=O)OC(C)c1cc2c(s1)C(=O)c1sccc1C2=O", "note": "(stereo not given)", "growth inhibition": "88.8% (active)"}, {"smiles": "C=C1CN(C2=NCCO2)C1", "growth inhibition": "-5.65% (inactive)"}, {"smiles": "CCC(=O)C(=O)C1CCCCC1=O", "note": "(stereo not given)", "growth inhibition": "-2.5% (inactive)"}, {"smiles": "CC(=O)c1cccc(NC(=O)c2c(Br)c(Br)c(Br)c(Br)c2C(=O)O)c1", "growth inhibition": "2.95% (inactive)"}, {"smiles": "CN(/N=C/C=N/N(C)C1=NCCCCN1)C1=NCCCCN1", "growth inhibition": "-22.2% (inactive)"}, {"smiles": "Cc1cc2c(cc1C)[n+](=O)c(C(=O)CC(=O)C(=O)Nc1ccccc1C)c(C)n2[O-]", "growth inhibition": "3.8% (inactive)"}, {"smiles": "CCc1n[nH]c(=O)n1/N=C/c1c(O)ccc2ccccc12", "growth inhibition": "1.05% (inactive)"}, {"smiles": "CCc1cc2c(cc1C(=O)/C=C\\c1cccc3ccccc13)C(C)(C)CCC2(C)C", "growth inhibition": "8.15% (inactive)"}, {"smiles": "Cc1nc2ccc(Br)cc2c(=O)n1-c1ccc(N=Cc2ccccc2Cl)cc1", "growth inhibition": "26.6% (inactive)"}, {"smiles": "O=C1c2cccc3c(Br)ccc(c23)C(=O)N1CCCN1CCOCC1", "growth inhibition": "80.2% (active)"}, {"smiles": "COc1cc(OC)c(NC(=O)CC2SC(N)=NC2=O)cc1Cl", "note": "(stereo not given)", "growth inhibition": "20.2% (inactive)"}, {"smiles": "CN1C(=O)C(O)Nc2ncncc21", "note": "(stereo not given)", "growth inhibition": "-4.55% (inactive)"}, {"smiles": "BrC12c3ccccc3C(Br)(c3ccccc31)c1ccccc12", "growth inhibition": "-3.15% (inactive)"}, {"smiles": "N#CC1=C(c2ccccc2)C(=C2Nc3ccccc3N2)C2S/C(=C\\c3ccccc3)C(=O)N2C1=N", "note": "(stereo not given)", "growth inhibition": "10.4% (inactive)"}, {"smiles": "O=C(CCCCCCC(=O)ON1C(=O)CCC1=O)ON1C(=O)CCC1=O", "growth inhibition": "-16.8% (inactive)"}, {"smiles": "Cc1ccc(-c2cc(-c3ccco3)c(C#N)c(=O)[nH]2)cc1", "growth inhibition": "-13.5% (inactive)"}, {"smiles": "CCCCCC/C=C/C(N)=O", "growth inhibition": "-7.8% (inactive)"}, {"smiles": "COc1ccc(OC)c(N=Cc2ccc(C=Nc3cc(OC)ccc3OC)cc2)c1", "growth inhibition": "-10.6% (inactive)"}, {"smiles": "O=C1c2c(ccc3c2CCC3)CC12Cc1cc3c(cc1C2)CCC3", "growth inhibition": "-22.9% (inactive)"}]}]}
